p53ts 32C tox: cytotoxicity in p53ts cells at permissive temperature; H1299-p53A138V at 32C, ATP luminescence viability, 24 h; Potency, µM (doses to about 46.1 µM), inactives show top-dose activity change, negative = cytotoxicity, hits mostly cytotoxic; 0.93% of 130,000 active; AID 924;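 also: 0% = DMSO and -100% = full killing by reference compound; nearly all actives have a fitted effect of over 55% in size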
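H1299-p53 A138V cells (temperature-sensitive p53) exposed 24 h to up to 46 uM compound at 32C, where p53 is wild-type in conformation. Viability read as ATP luminescence and normalised to DMSO and 100 uM tamoxifen. AC50 fitted with the Hill equation.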
p53ts 39C kill: cytotoxicity in p53ts cells at nonpermissive temperature; H1299-p53A138V viability at 39C, ATP luminescence, 24 h; Potency, µM (titrated, usually from 46.1 µM), for inactives: at the top dose activity change, negative = cell killing, most hits filed as cytotoxic; 1.5% of 130,000 active; also: % is scaled to controls: 0 for no effect and ±100 for the full control effect; nearly all actives have a fitted effect of over 55% in size
Imprint erasure: genomic imprint erasure induction. mouse ES Peg3-LacZ reporter, beta-gal luminescence, 40 h. 0.02% of 110,000 active. Potency, µM (highest dose often 60.7 µM), for inactives: at the highest dose activity change, positive = activation, usual class: activators
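Imprint erasure is scored as LacZ activity from the silenced maternal Peg3 allele in feeder-free female ES cells cultured 40 h with LIF. Luminescence is normalized to in-plate negative controls and fitted to the Hill equation.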
IkB sig inh: inhibitors of IkB signaling in ABC-DLBCL cells | 0.04% of 110,000 active | Potency, µM (doses to about 57.1 µM), for inactives: top-dose IkBa stabilization activation | ABC-DLBCL IkBa-CBG/CBR dual luciferase ratio, 4 h; response scale: scaled: untreated 0%, proteasome inhibitor 100% | AID 445; active = well fitted curve in the direction sought with a large enough effect in the signal ratio, not every such curve was filed as active; inconclusive = small, poorly fitted or top-dose-only effect, or a change in a side signal; the % refers to the signal ratio;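 also: the direction sought is a rising ratio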
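Luminescence ratio of IκBα-fused green versus native red beetle luciferase in OCI-Ly3 cells, 4 h post-doxycycline with compound; red signal alone, scaled from basal (0%) to zero light (-100%), flagged nonspecific or cytotoxic effects.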
* hit, by the source's call; ? = inconclusive; . = no result given; ! = a repeat was not active; [ ] = another dose, or the depositor's remark. Shown are actives, neighbours in structure and some others; about 1.6% of the full set was active somewhere. Unless noted, calls follow the shape of the dose curve; as a rule, active = well fitted curve in the direction sought with a large enough effect; inconclusive = small, poorly fitted or top-dose-only effect, or another doubt; inactive = no such curve, though single readings can be large; an effect the other way counts as inactive or inconclusive. Potency is read from the fitted curve at half-maximal effect.

SMILES | p53ts 32C tox | p53ts 39C kill | Imprint erasure | IkB sig inh
COCCCNC(=O)c1ccc2c(c1)nc1n2CCCCC1 | ? | 10µM* | -5%[10.9 µM] | -1%
CCOCC(=O)O | -16%[1.84 µM] | 4% | 0% | -1%
Cc1ccc(C(=O)Nc2cccc(C(=O)O)c2)cc1S(=O)(=O)N1CCCCC1 | 13µM* | ? | -90% | 2%
COc1cc(NC(=O)CCc2c(C)nn(-c3ccc(N4CCCCC4)nn3)c2C)cc(OC)c1OC | ? | ? | -16%[10.9 µM] | ?
Cc1ccccc1C(=O)N1CCCCC1CCN1CCCCC1 (configuration not stated) | 1% | -25% | -13%[10.9 µM] | ?
C=C1C(=O)O[C@@H]2[C@@H]1CC/C(C)=C\CC[C@@]1(C)O[C@H]21 | 6.3µM*! | 6.3µM*! | -38%[16.8 µM] | ?
CN(C(=O)c1cccc(Nc2ccc(-c3ccc4c(c3)OCCO4)nn2)c1)C1CCCCC1 | 13µM* | 11µM* | . | .
Cc1ccc(NC(=O)NCC2CCN(Cc3cccc(Cl)c3)CC2)cc1Cl | -18% | 16µM* | -19%[10.9 µM] | ?
CCOC(=O)c1cc(-c2ccccc2)n(-c2cccc(C(=O)Nc3ccc(OC)cc3)c2)c1C | 12% | 12% | -22%[10.9 µM] | -1%
Cc1ccc(C(=O)/C=C2\NCCNC2=O)cc1 | 13µM* | ? | . | .
Cc1cc(C)cc(NC(=O)Cn2nnc(C(=O)NCc3ccccc3Cl)c2N)c1 | ? | 7.9µM* | -11%[10.9 µM] | -3%
COC(=O)C(C(C)=O)C(=O)C(Cc1ccccc1)NC(=O)OCc1ccccc1 (configuration not stated) | -6%[9.22 µM] | 6%[9.22 µM] | . | .
COc1ccc(CNC(=O)c2ccc3c(c2)nc2n3CCCCC2)cc1 | -26% | ? | 5%[10.9 µM] | ?
Cc1ccc(-n2nnc(-c3nsc(NC(=O)c4cccc(Cl)c4)n3)c2C)cc1C | 2% | 1% | -8%[10.9 µM] | -3%
NC(=O)c1ncn([C@@H]2O[C@@H](CO)[C@@H](O)[C@H]2O)c1O | -8% | -8% | . | -2%
O=c1cc(C(F)(F)F)oc2c1ccc1ccccc12 | -5% | -1% | . | .
COc1cccc(-c2nccc(NCc3cccs3)n2)c1 | ? | 13µM* | -18% | 2%[11.4 µM]
CC(C)=CCNc1ncnc2nc[nH]c12 | 1%[9.22 µM] | 12%[9.22 µM] | 1%[10.9 µM] | 0%[11.4 µM]
Cc1ccc(C(C)C)c(OCC(=O)Nc2cccc(-c3nc4ncccc4o3)c2)c1 | ? | 16µM* | -8%[10.9 µM] | ?
Cc1cc(S(=O)(=O)C(CNC(=O)c2ccc(OC(C)C)cc2)c2cccs2)ccc1F (configuration not stated) | 11% | -5% | -2%[10.9 µM] | ?
CCc1ccc(CNCc2c(C(=O)O)n(Cc3ccc(C)cc3)c3cc(C)ccc23)cc1 | -25% | -87% | -15%[10.9 µM] | -3%
Cc1ccc([C@@]2(C)CC/C(=N/N=C3\CC[C@](C)(c4ccc(C)c(C)c4)c4cc(C)c(C)cc43)c3cc(C)c(C)cc32)cc1C | 6%[9.22 µM] | 4%[9.22 µM] | -2%[10.9 µM] | 0%[11.4 µM]
CC1CCN(CC[C@@H]2CCCN2S(=O)(=O)c2cccc(O)c2)CC1 | -15% | -10% | . | -3%
Nc1ccc(O)c(-c2nc3ccccc3s2)c1 | -11% | -24% | -86% | ?
CN(C)C(=O)c1ccc(-c2nc(-n3ccnc3)c3ccccc3n2)cc1 | 7.9µM* | 10µM* | -64% | 0%[11.4 µM]
CCCNC(=O)c1ccc2c(c1)nc1n2CCCCC1 | 13µM* | 6.3µM* | -48%[10.9 µM] | ?
CCOC(=O)N1CCc2c(sc(NCc3cccc(F)c3)c2C(=O)Nc2ccc(OC)cc2OC)C1 | 8% | -15% | -12%[10.9 µM] | ?
O=C1CN2CCN(CC2)CC(=O)Nc2ccc(cc2)S(=O)(=O)c2ccc(cc2)NC(=O)CN2CCN(CC2)CC(=O)Nc2ccc(cc2)S(=O)(=O)c2ccc(cc2)N1 | 27%[9.22 µM] | 9%[9.22 µM] | -5%[10.9 µM] | 0%[11.4 µM]
[ClH+][Cu][ClH+].[Cu].[OH2+]c1ccc2ccccc2c1CN1CCCCC1.[OH2+]c1ccc2ccccc2c1CN1CCCCC1 | . | . | -13%[10.9 µM] | .
c1csc(CNc2ccnc(-c3ccc4c(c3)OCO4)n2)c1 | 13µM* | 10µM* | -14% | 2%[11.4 µM]

Assay outcomes from PubChem BioAssay.
